SMILES strings stand for the structures.

The test has as its system LOC_OS01G70970-cb002. Description: thermal shift delta Tm vs DMSO control; higher = stronger stabilization (binding). The settings on record: 12.5 µM; protein concentration 2 µM. In outline: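 Purified, E. coli-expressed rice kinase domain constructs were tested by differential scanning fluorimetry in 96-well plates: 19.5 μl of 2 μM kinase in 100 mM potassium phosphate pH 7.5, 150 mM NaCl, 10% glycerol, 5 × SYPRO Orange, plus compound in DMSO. Fluorescence was read from 25°C to 95°C at 0.05°C/s. Melting temperatures came from Boltzmann fits, and the shift is the triplicate mean relative to protein with DMSO alone.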
Consider `Oc1c2ccccc2c2c3c(cccc13)N=N2`, for which the “thermal shift delta Tm” value is 6.02 °C.
The figure for `CSc1cccc(Nc2ncc3cc(-c4c(Cl)cccc4Cl)c(=O)n(C)c3n2)c1` is 0.3 °C; for `COc1cc(Nc2ncc(F)c(Nc3ccc4c(n3)NC(=O)C(C)(C)O4)n2)cc(OC)c1OC` [R406 (free base)] it is 3.16 °C.
Under `Cc1cn(-c2cc(NC(=O)c3ccc(C)c(Nc4nccc(-c5cnccn5)n4)c3)cc(C(F)(F)F)c2)cn1` [Radotinib] stands 0.3 °C; under `CN1CCN(Cc2ccc(-c3cnc4[nH]cc(-c5ccc6[nH]ccc6c5)c4c3)cc2)CC1`, 10.2 °C.
Under `CONC(=O)c1ccccc1Nc1cc(Nc2cc(C)nn2C(C)C)ncc1Cl` stands 1.15 °C; under `CNC(=O)c1cc(Oc2ccc(NC(=O)Nc3ccc(Cl)c(C(F)(F)F)c3)c(F)c2)ccn1` [Regorafenib (BAY 73-4506)], 0.36 °C; under `c1cc(-c2cnn3cc(-c4ccc(OCCN5CCCCC5)cc4)cnc23)ccn1` [Dorsomorphin 2HCl], 8.77 °C.
Consider `CCCCCCCCCC(=O)CC(O)S(=O)(=O)O` (configuration not stated) [Sodium Houttuyfonate], for which the “thermal shift delta Tm” value was found to be 0.09 °C.
Under `CC(C)[C@H](CO)Nc1nc(Nc2cccc(Cl)c2)c2ncn(C(C)C)c2n1` [Purvalanol A] stands 3.68 °C; under `COc1ccc(Cl)c(Nc2nc3ccccc3nc2NS(=O)(=O)c2cccc(NC(=O)C(C)(C)N)c2)c1` [Pilaralisib (XL147)], 1.26 °C.
Under `CC(C)Oc1ccc(-c2nn([C@@H](C)c3oc4ccc(F)cc4c(=O)c3-c3cccc(F)c3)c3ncnc(N)c23)cc1F` stands 0.55 °C.
On to `O=C(/C=C/c1ccc2ccccc2n1)c1ccncc1`, for which the “thermal shift delta Tm” value is 0.59 °C.
Under `CC(C)(O)CC(=O)NCCn1ccc2ncnc(Nc3ccc(Oc4cccc(C(F)(F)F)c4)c(Cl)c3)c21` stands 1.03 °C; under `CCOC(=O)c1cnc2ccc(-c3cncc(NS(=O)(=O)c4ccccc4)c3)cn12`, 0.2 °C; under `N#Cc1c(NC(=O)c2cccc3ccccc23)sc2c1CCCC2` [JNK Inhibitor IX], 0 °C.
With `CN(C)Cc1cccc(N=C(c2ccccc2)c2c(O)[nH]c3cc(C(=O)N(C)C)ccc23)c1`, the “thermal shift delta Tm” value came out at 0.24 °C.
Under `O=c1c(-c2ccc(O)cc2)coc2cc(O)cc(O)c12` [Genistein] stands 0.33 °C; under `CCn1c2ccccc2c2cc(Nc3ccnc(NCCCN4CCOCC4)n3)ccc21`, 0.28 °C.
The figure for `N#CC(=C(/N)Sc1ccccc1N)/C(C#N)=C(\N)Sc1ccccc1N` is 0.62 °C; for `CCN(CC)CCCC(C)Nc1nc(C)cc(Nc2ccc3nc(C)cc(N)c3c2)n1` (configuration not stated) it is 0.16 °C; for `c1cn2cc(-c3ccc4cn[nH]c4c3)nc(Nc3ccc(N4CCOCC4)cc3)c2n1` [Entospletinib (GS-9973)] it is 1.17 °C.
For `C[C@H]1CNC(=O)c2cnn3ccc(nc23)N[C@H](C)c2cc(F)ccc2O1`, the “thermal shift delta Tm” value was 0.74 °C.
The figure for `CC(C)c1cnn2c(NCc3ccccc3)cc(NCCCCCCN)nc12` is 0.19 °C; for `C=CC(=O)Nc1cccc(Nc2nc(Nc3ccc(NC4CN(CCF)C4)cc3OC)ncc2C(F)(F)F)c1` it is 0.87 °C.
In the case of `CNC(=O)CN1CCC(Oc2cc3c(Nc4cccc(Cl)c4F)ncnc3cc2OC)CC1` [Sapitinib (AZD8931)], the “thermal shift delta Tm” value was -0.1 °C.
The figure for `C=CC(=O)Nc1cccc(Nc2nc(Nc3ccc(N4CCN(C(C)=O)CC4)cc3OC)ncc2C(F)(F)F)c1` [Rociletinib (CO-1686, AVL-301)] is 1.38 °C.
On to `O=C(c1ccc(/C=C/c2n[nH]c3ccccc23)cc1)N1CCNCC1`, for which the “thermal shift delta Tm” value amounted to 6.89 °C.
The figure for `Cc1ccc(NC(=O)c2ccc(CN3CCN(C)CC3)cc2)cc1Nc1nc(-c2cccnc2)cs1` [Masitinib (AB1010)] is 0.24 °C; for `N#Cc1c(O)c2c(-c3ccc(-c4ccccc4O)cc3)csc2[nH]c1=O` it is 0.52 °C.
Under `CN1CC[C@H](c2c(O)cc(O)c3c(=O)cc(-c4ccccc4Cl)oc23)[C@H](O)C1` [Flavopiridol (Alvocidib)] stands 1.4 °C; under `Cc1cnc(Nc2ccc(OCCN3CCCC3)cc2)nc1Nc1cccc(S(=O)(=O)NC(C)(C)C)c1`, 2.94 °C.
The figure for `C[C@@H](Oc1ccc2[nH]nc(/C=C/c3cnn(CCO)c3)c2c1)c1c(Cl)cncc1Cl` is 12.2 °C.
As to `Nc1cccc(-c2cc3c(Oc4cccc(O)c4)ncnc3[nH]2)c1`, the “thermal shift delta Tm” value came out at 0.81 °C.
With `CN1CCC(COc2cnc(-c3cccc(Cn4nc(-c5cccc(C#N)c5)ccc4=O)c3)nc2)CC1`, the “thermal shift delta Tm” value amounted to 0.15 °C.
Under `C[C@H](Nc1ncnc2nc[nH]c12)c1cc2cccc(Cl)c2c(=O)n1-c1ccccc1` [Duvelisib (IPI-145, INK1197)] stands 0.33 °C; under `CCCCNc1ncc(C(=O)NCc2ccc(-n3ccnc3)cc2)c(NC2CCC(O)CC2)n1` (configuration not stated), 4.54 °C.

Values taken from the supplement of paper PMC9694430.
